Dicer processing – blocks human Dicer maturation of pre-miR-21. Q9UPY3. z-score at 25 µM. cat-ELCCA pre-miR-21 Dicer processing, chemiluminescence; stronger effect = higher value. hit rate 6% among 47,000; in the data active = z-score above about 3, passing the limit was not always enough;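 note: plate controls were vehicle for no effect and no enzyme for full effect; higher signal means more uncleaved substrate so more Dicer inhibition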
* marks the source's active call; other numbers are inactive results. This is one part of a sample in which hits are shown more often than they occur.

`Fc1ccc(NCc2ccncc2)cc1` gave Dicer processing 3.53*.
For Cc1nnc(NC(=O)CCCC(=O)O)s1 the results were Dicer processing 3.73*.
CC(C)c1ccc(N2C=Nc3ccc(C(C)C)cc3C2)cc1 was read as Dicer processing 0.31.
For Cc1nn(-c2ccccc2)c(C)c1C(=O)Oc1ccc(Cl)cc1Cl the results were Dicer processing 0.09.
COc1cc2nc(-c3cccc(OC(C)=O)c3)oc(=O)c2cc1OC was read as Dicer processing 1.61.
For CCCCCCOc1ccc(C2C3=C(CC(C)(C)CC3=O)Nc3[nH]c(=O)[nH]c(=O)c32)cc1OC (stereo unspecified) the results were Dicer processing -1.64.
Screening COc1ccccc1-c1nc(S(=O)(=O)c2ccc(Br)cc2)c(N2CCOCC2)o1 returned Dicer processing 0.57.
Screening CCC(C)c1ccc(NCN2C(=O)c3ccccc3C2=O)cc1 (stereo unspecified) returned Dicer processing 3.11*.
CCOC(=O)c1nnn(-c2nonc2N)c1CN(CC)c1ccccc1 was read as Dicer processing 5.07*.
Screening Cc1cccc(Cl)c1NC(=O)CC#N returned Dicer processing 3.93*.
Screening O=C1CC(c2ccccc2)CC2=C1C(c1ccsc1)Nc1ccccc1N2 (stereo unspecified) returned Dicer processing 2.39.
c1ccc(-c2nc3ccccc3s2)cc1 was read as Dicer processing -0.24.
ON(Cc1cccc(C(F)(F)F)c1)Cc1cccc(C(F)(F)F)c1 was read as Dicer processing 16.5.
Nc1nnc(SCC(=O)Nc2nc(-c3ccccc3)cs2)s1 was read as Dicer processing 0.7.
For CCOC(=O)c1c(C)csc1NC(=O)CC(=O)Nc1scc(C)c1C(=O)OCC the results were Dicer processing -1.16.
CSC(=NC(C)(C)CO)Nc1c(C)cccc1C was read as Dicer processing 4.75*.
Screening O=S(=O)(Nc1ccccc1N1CCCCC1)c1ccc(C(F)(F)F)cc1 returned Dicer processing 3.28*.
`O=C1CC(c2ccc(O)cc2)Oc2cc(O)ccc21` (stereo unspecified) gave Dicer processing 4.75*.
For CNC(=O)C(COCc1ccccc1)NC(=O)OC(C)(C)C (stereo unspecified) the results were Dicer processing -0.46.
O=C(NC(=S)NNc1ncc(C(F)(F)F)cc1Cl)c1cccs1 was read as Dicer processing -0.17.
O=C1C(=C2C(c3cccs3)C(c3ccccc3)=NN2c2ccccc2)C(=O)c2ccccc21 (stereo unspecified) was read as Dicer processing -2.16.
For Cc1cc(C)c(C)c(C(=O)/C=C/C(=O)O)c1C the results were Dicer processing 0.97.
`CO/C=N/c1nc2c(s1)CCc1ccccc1-2` gave Dicer processing 0.4.
Screening Cc1cc(C)c(NC(=S)NC(C)(C)CO)c(C)c1 returned Dicer processing -0.76.
`CCN(CC)CCNc1nc2c(c(=O)n(C)c(=O)n2C)n1Cc1ccc(Cl)c(Cl)c1` gave Dicer processing -0.88.
Screening Fc1ccc(N/N=C/Cc2nnnn2-c2ccccc2)c(F)c1 returned Dicer processing 3.89*.
Screening CCSc1nnc(NC(=O)c2cc3ccccc3c(=O)o2)s1 returned Dicer processing -1.51.
For Cc1cc(Br)c(NC(=S)NC(=O)C(C)(C)C)c(Br)c1 the results were Dicer processing -0.8.
`Cc1ccc(C(=O)O)c2c1N[C@H](c1ccccc1Cl)C1CC=CC21` (stereo partly specified) gave Dicer processing -1.8.
Screening COc1ccc(-c2noc(COc3ccc(Br)cc3)n2)cc1 returned Dicer processing 4.08*.
For CCN(CC)CCn1c2ccc(C)cc2c2nc3ccccc3nc21 the results were Dicer processing 0.68.
Screening O=C(O)c1ccccc1SC(C(=O)O)c1ccccc1 (stereo unspecified) returned Dicer processing 0.18.
CCCCOC(=O)C1=C(C)NC2=C(C(=O)CCC2)C1c1cccnc1 (stereo unspecified) was read as Dicer processing 0.06.
For Cc1cccc(-n2cnc3c(sc4nc(N5CCOCC5)c5c(c43)CC(C)(C)OC5)c2=O)c1 the results were Dicer processing -0.28.
CC(C)Cc1nc2sc3c(NCCN4CCOCC4)ncnc3c2c2c1COC(C)(C)C2 was read as Dicer processing 0.14.
Screening Cc1nnc2c3c(-c4ccccc4)csc3ncn12 returned Dicer processing -0.53.
For C=CCc1nc(C)c(CC(=C)C)c(=O)[nH]1 the results were Dicer processing 0.74.
For CNc1nc(-c2ccc(Cl)s2)cs1 the results were Dicer processing 0.53.
For Cn1c(=O)[nH]c(=O)c2c1nc1n(-c3ccccc3)c(-c3ccccc3)cn21 the results were Dicer processing -0.35.
For CCc1ccc(-c2nc3cc(NS(=O)(=O)c4ccccc4)ccc3o2)cc1 the results were Dicer processing 1.96.
`Cc1cc(S(=O)(=O)Nc2cccnc2)c(C)cc1Cl` gave Dicer processing -0.28.

Screening results from PubChem BioAssay.
